Source: PubChem (National Center for Advancing Translational Sciences (NCATS))
Sampled rows, rich in hits. Any-hit rate of the full collection: about 19%.
IL1B secr inh – blocks inflammasome-driven IL-1 beta release; THP-1 LPS/ATP IL-1B secretion, AlphaLISA, 16 h; stronger effect = lower value; activity change, % at 57.5 µM; 4.7% of 360,000 active; AID 743279; in the data active = activity change below about -50%; inconclusive = mostly about -30% to -49%
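THP-1 cells pretreated 1 hr with compounds (up to 57.5 uM final), then stimulated with LPS (250 ng/mL final) plus ATP (1.25 mM final); secreted IL-1B measured by AlphaLISA after 16 hr, decreased signal indicating inhibition.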
uPA generation – inhibitors of cell surface uPA generation; Potency, µM (highest dose often 38.3 µM), for the others: at the top dose activity change, negative = inhibition, most hits filed as inhibitors; cell surface uPA generation assay, qHTS; 0.31% of 330,000 active; active = well fitted inhibition curve with a large enough effect; inconclusive = small, poorly fitted or top-dose-only effect; inactive = no such curve, though single readings can be large or run the other way; tested in mouse RAW 264.7 cells; also: potency is read from the fitted curve at half-maximal effect; nearly all actives have a fitted effect of over 55% in size
HT1080-NT tox – kills 2HG-producing HT-1080-NT fibrosarcoma cells; HT-1080-NT fibrosarcoma viability, CellTiter-Glo ATP luminescence, 48 h; Potency, µM (titrated, usually from 46.1 µM), inactives show at the highest dose activity, negative = less viability, hits mostly cytotoxic; AID 686970; 1.6% of 360,000 active;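 also: NT is the 2HG producing partner of a matched IDH1 knockdown line; potency is read from the fitted curve at half-maximal effect; 0% = DMSO-treated cells and -100% = media-only wells without cells; nearly all actives have a fitted effect of over 55% in size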
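Toxicity toward the 2HG-producing NT line was scored as %Activity, normalised to DMSO and no-cell wells, from CellTiter-Glo luminescence after 48 hours' treatment.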
TDP1 cell noCPT – qHTS for Inhibitors of human tyrosyl-DNA phosphodiesterase 1 (TDP1): qHTS in cells in absence of CPT | DT40 Tdp1-/- hTDP1 cells, no CPT, ATP luminescence, 48 h | Potency, µM (highest dose often 46.2 µM), for inactives: at the top dose activity change, negative = growth inhibition, most hits filed as inhibitors | 15% of 420,000 active | AID 686978, 2013; also: potency is read from the fitted curve at half-maximal effect; nearly all actives have a fitted effect of over 55% in size
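Growth kinetics read by CellTiter-Glo luminescence after ≥48 hr at 37 °C. Cells: DT40 Tdp1-/- stably carrying human TDP1, 400 per well, compound exposure in the absence of CPT (DMSO vehicle).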
HT1080 IDH1KD tx – HT-1080 IDH1 knockdown cell toxicity (counter line); HT-1080 IDH1 knockdown viability, ATP luminescence, 48 h; Potency, µM (doses to about 46.1 µM), for the others: at the top dose activity, negative = toxicity, most hits filed as cytotoxic; 2% of 360,000 active; AID 686971;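 also: potency is read from the fitted curve at half-maximal effect; 0% = DMSO wells and -100% = cell-free medium wells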
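Using the IDH1-knockdown HT-1080 line run in the same batch and compound series as the NT line, viability after 48 h at 37 °C was determined by CellTiter-Glo luminescence and expressed as % activity.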
DT40 TDP1 CPT – DT40-hTDP1 cell growth loss with CPT | chicken DT40 Tdp1-/-;hTDP1 cells + 20 nM CPT, ATP luminescence, 48 h | Potency, µM (top dose mostly 46.2 µM), for inactives: at the top dose activity change, negative = growth inhibition, usual class: inhibitors | 12% of 420,000 active | AID 686979; also: potency is read from the fitted curve at half-maximal effect; nearly all actives have a fitted effect of over 55% in size
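Cell growth measured by CellTiter-Glo luminescence after a minimum 48 h, 37 C compound exposure with 20 nM CPT in Tdp1-knockout DT40 cells stably expressing hTDP1, seeded 400/well; qHTS titration format.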
An asterisk follows results filed as active; [ ] = another dose, or the depositor's remark. Unless noted, calls follow the shape of the dose curve; as a rule, active = well fitted curve in the direction sought with a large enough effect; inconclusive = small, poorly fitted or top-dose-only effect, or another doubt; inactive = no such curve, though single readings can be large; an effect the other way counts as inactive or inconclusive. Unless noted, % is scaled to controls: 0 for no effect and ±100 for the full control effect.

`Cc1ccc(NC(=O)c2c(C)oc3ccc(O)c(CN4CCCCCC4)c23)cc1` gave TDP1 cell noCPT 16.4µM* and DT40 TDP1 CPT 14.6µM*.
Screening N#Cc1ccc(OCC(=O)Nc2cccc(S(=O)(=O)NC3=NCCCCC3)c2)cc1 returned IL1B secr inh 3.8, uPA generation -0.7%, HT1080-NT tox 0.5%, TDP1 cell noCPT inconclusive, HT1080 IDH1KD tx -1.1% and DT40 TDP1 CPT inconclusive.
Screening Cc1sc(N)nc1-c1ccccc1 returned IL1B secr inh 13.8, uPA generation -0.9%, HT1080-NT tox 0.9%, TDP1 cell noCPT -6.2%, HT1080 IDH1KD tx 5.6% and DT40 TDP1 CPT 6.6%.
O=C(NCCCN1CCOCC1)c1cc(-c2cccs2)on1 was read as IL1B secr inh 19.4, HT1080-NT tox inconclusive, TDP1 cell noCPT inconclusive, HT1080 IDH1KD tx 11.2µM* and DT40 TDP1 CPT -20.1%.
`CCC(C)(C)n1nnnc1C(c1cc2ccc(C)cc2[nH]c1=O)N(Cc1cccnc1)Cc1ccco1` (stereo not drawn) gave IL1B secr inh -69.2*, uPA generation -19.5%, HT1080-NT tox -0.3%, TDP1 cell noCPT inconclusive, HT1080 IDH1KD tx -24.9% and DT40 TDP1 CPT inconclusive.
For CCOC(=O)C1(C)CCCN1C(=O)c1ccc(C(F)(F)F)nc1C (stereo not drawn) the results were IL1B secr inh 15.9, HT1080-NT tox 23.3%, TDP1 cell noCPT -0.3%, HT1080 IDH1KD tx 15.8% and DT40 TDP1 CPT 0.8%.
For CN(c1cc2c(c3c1ccn3C)C1CCC2O1)C1CCCCC1 (stereo not drawn) the results were IL1B secr inh 26.5, HT1080-NT tox inconclusive, TDP1 cell noCPT inconclusive, HT1080 IDH1KD tx inconclusive and DT40 TDP1 CPT inconclusive.
For Cc1ccccc1C(=O)c1cccn1CC(=O)NC(C)c1ccc2c(c1)OCCO2 (stereo not drawn) the results were IL1B secr inh -21.7, uPA generation 6.8%, HT1080-NT tox 4.9%, TDP1 cell noCPT inconclusive, HT1080 IDH1KD tx -2.6% and DT40 TDP1 CPT -10.9%.
COCCNC(=S)N1CCN(c2nc(-c3cccc(OC)c3)cs2)CC1 was read as IL1B secr inh 17.3, uPA generation 3.5%, HT1080-NT tox -12.9%, TDP1 cell noCPT inconclusive, HT1080 IDH1KD tx -9.3% and DT40 TDP1 CPT inconclusive.
For COC(=O)c1ccc2c(=O)n(CCCCCC(=O)NC(C)C)c(=O)[nH]c2c1 the results were IL1B secr inh 6.3, uPA generation -2.3%, HT1080-NT tox -13.4%, TDP1 cell noCPT 20.6µM*, HT1080 IDH1KD tx 24.1% and DT40 TDP1 CPT inconclusive.
Screening CN(C)c1ncc2nc(-c3ccc(Cl)cc3)c(=O)n(C)c2n1 returned TDP1 cell noCPT 12.4% and DT40 TDP1 CPT 2.2%.
`COc1cccc(/C=N/NC(=O)c2nnn(-c3nonc3N)c2CN(C)C2CCCCC2)c1` gave IL1B secr inh -3.4, HT1080-NT tox 8.4%, TDP1 cell noCPT inconclusive, HT1080 IDH1KD tx 4.0% and DT40 TDP1 CPT inconclusive.
`O=C(NCc1ccccc1)C1=C[C@@H](c2ccc(C(F)(F)F)cc2)C[C@@H](OCCCCO)O1` gave IL1B secr inh -6.2, uPA generation 4.5%, HT1080-NT tox -6.7%, TDP1 cell noCPT 25.9µM*, HT1080 IDH1KD tx -6.1% and DT40 TDP1 CPT inconclusive.
`Cc1ccccc1NC1=C/C(=N\S(=O)(=O)c2ccc(C(=O)O)cc2)c2ccccc2C1=O` gave IL1B secr inh -90.0*, uPA generation -5.3%, HT1080-NT tox 23.1µM*, TDP1 cell noCPT 18.4µM*, HT1080 IDH1KD tx 23.1µM* and DT40 TDP1 CPT 16.4µM*.
O=C(O)C1CCCN1 (stereo not drawn) was read as TDP1 cell noCPT 4.4% and DT40 TDP1 CPT 6.9%.
For O=C(Nc1cccc(F)c1)N1CC[C@@]2(CCCNC2)C1 the results were TDP1 cell noCPT -24.1% and DT40 TDP1 CPT -17.4%.
Screening Cc1cccc(OCCCC(=O)Nc2ccc(Cl)c(S(=O)(=O)N3CCOCC3)c2)c1 returned IL1B secr inh -20.4, uPA generation -18.5%, HT1080-NT tox -7.3%, TDP1 cell noCPT 11.6µM*, HT1080 IDH1KD tx -9.5% and DT40 TDP1 CPT 23.1µM*.
C=C1CC(COc2ccc3c(C)c(Cl)c(=O)oc3c2)(c2ccccc2)OC1=O (stereo not drawn) was read as IL1B secr inh -99.9*, uPA generation 25.4%, HT1080-NT tox 16.4µM*, TDP1 cell noCPT 1.64µM*, HT1080 IDH1KD tx 6.51µM* and DT40 TDP1 CPT 1.64µM*.
For CC1(C)CC(=O)C2=C(C1)Nc1cc3c(cc1C2c1ccc2c(c1)OCO2)OCO3 (stereo not drawn) the results were IL1B secr inh inconclusive, uPA generation -8.9%, HT1080-NT tox -12.5%, TDP1 cell noCPT inconclusive, HT1080 IDH1KD tx -11.6% and DT40 TDP1 CPT inconclusive.
For CCOC(=O)Cc1ccc(NC(=O)c2ccccc2Br)cc1 the results were IL1B secr inh -28.0, uPA generation -14.7%, HT1080-NT tox -1.1%, TDP1 cell noCPT -0.7%, HT1080 IDH1KD tx 3.3% and DT40 TDP1 CPT 0.7%.
Cc1nc(N/N=C/c2cccc([N+](=O)[O-])c2)cc(N2CCCCC2)n1 was read as IL1B secr inh 26.4, HT1080-NT tox -0.6%, TDP1 cell noCPT 13µM*, HT1080 IDH1KD tx 10.4% and DT40 TDP1 CPT inconclusive.
Screening c1ccc(Cn2c3ccccc3c3nnc(SCCN4CCCCC4)nc32)cc1 returned uPA generation 4.8%, HT1080-NT tox 8.9%, TDP1 cell noCPT 23.1µM*, HT1080 IDH1KD tx 5.3% and DT40 TDP1 CPT 23.1µM*.
For COc1ccc(OC)c(CN2C(=O)c3ccccc3C2c2nnnn2C(C)C)c1 (stereo not drawn) the results were IL1B secr inh 32.2, HT1080-NT tox -0.1%, TDP1 cell noCPT inconclusive, HT1080 IDH1KD tx 2.3% and DT40 TDP1 CPT inconclusive.
Screening CCOC(=O)c1c(-c2ccccc2)oc2ccc(O)c(CN3CCCC3)c12 returned IL1B secr inh -60.0*, uPA generation -2.8%, HT1080-NT tox inconclusive, TDP1 cell noCPT 20.6µM*, HT1080 IDH1KD tx inconclusive and DT40 TDP1 CPT 23.1µM*.
For S=C1Cc2ccccc2N1 the results were IL1B secr inh -101.4*, uPA generation inconclusive, HT1080-NT tox 4.61µM*, TDP1 cell noCPT 0.731µM*, HT1080 IDH1KD tx 5.17µM* and DT40 TDP1 CPT 0.92µM*.
